PubChem BioAssay (NCI)
Compounds without any hit were thinned out: in the full panel of roughly 79,000, 15% have a hit. Calls of active or inactive are those of the source. No stated cut-off is given here; in the data, active means growth inhibition above about 70%; inactive means the rest.

How the values were obtained:
[1] = NCI Yeast Anticancer Drug Screen. Data for the rad50 strain (AID 155);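 further: 0% = growth of vehicle-only cultures of the same strain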; conditions: S. cerevisiae rad50 strain growth inhibition; at 50.0 µM; stronger effect = higher value
Summary of the method: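 Relative growth inhibition (compound vs vehicle) was measured in yeast with a defined repair-gene alteration.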

[2] = NCI Yeast Anticancer Drug Screen. Data for the mec2-1 strain (AID 157); conditions: S. cerevisiae mec2-1 strain, at 50.0 µM, stronger effect = higher value
Summary of the method: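 Each compound was tested on mec2-1 yeast, a strain altered in DNA damage repair or cell cycle control. Growth inhibition is reported relative to vehicle.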

[3] = NCI Yeast Anticancer Drug Screen. Data for the sgs1 mgt1 strain (AID 161);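 further: 0% = growth of cultures given vehicle only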; conditions: S. cerevisiae sgs1 mgt1 strain, at 50.0 µM, stronger effect = higher value
Summary of the method: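 Inhibition of yeast growth, normalised to vehicle-treated controls, is reported for a strain bearing genetic alterations in DNA damage repair.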

[4] = NCI Yeast Anticancer Drug Screen. Data for the cln2 rad14 strain (AID 165);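 further: 0% = growth equal to vehicle treated cultures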; conditions: S. cerevisiae cln2 rad14 strain, at 50.0 µM, stronger effect = higher value
Summary of the method: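 Test compounds were added to cln2 rad14 yeast cultures; inhibition of growth was then determined by comparison with vehicle treatment.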

[5] = NCI Yeast Anticancer Drug Screen. Data for the bub3 strain (AID 167); conditions: S. cerevisiae bub3 mutant strain, at 50.0 µM, stronger effect = higher value
Summary of the method: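 Screening used yeast with an engineered genetic alteration affecting cell cycle control. Compound-exposed cultures were compared with vehicle cultures, and reduced growth was taken as inhibition.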

[6] = NCI Yeast Anticancer Drug Screen. Data for the mlh1 rad18 strain (AID 175); conditions: S. cerevisiae mlh1 rad18 strain growth inhibition; at 50.0 µM; stronger effect = higher value
Summary of the method: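 Inhibition values reflect reduced growth of mutant yeast versus vehicle-treated controls following compound exposure; the mutations affect DNA damage repair.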

Measured: growth inhibition

CNC1=C(N2CC2)C(=O)C(NC)=C(N2CC2)C1=O
inactive: [1] 7.7% | [2] 28.3% | [3] 17.9% | [4] 10.8% | [5] 13.8% | [6] 36.4%

CCN(CC)CC#N
inactive: [1] 3.8% | [2] -2.75% | [3] -6.4% | [4] -0.25% | [5] 3.45% | [6] -0.7%

CC(C)(C)N1OC1c1cccc(Cl)c1 (configuration not stated)
inactive: [1] 29.6% | [2] 29.4% | [3] 10.8% | [4] 11.9% | [5] -2.85% | [6] 36.5%

CCCCCCCBr
inactive: [1] -21.5% | [2] 9% | [3] 3.1% | [4] 0.6% | [5] -5.45% | [6] 15.3%

CCOP(=O)(OCC)C(O)c1ccc(Cl)cc1 (configuration not stated)
inactive: [1] -5.1% | [2] -13.8% | [3] -0.6% | [4] -9.35% | [5] 22.3% | [6] -11.3%

C=C(C)[C@]12CC(C)C34OC(/C=C\C=C\CCCCCCCCC)(O[C@@H]1[C@@H]3[C@@H]1O[C@]1(CO)[C@@H](O)[C@]1(O)C(=O)C(C)=C[C@@H]41)O2 (some centres not stated)
active: [1] 74.4% | [2] 70% | [3] 84.9% | [4] 73% | [5] 73.1%
inactive: [6] 64.2%

O=C1NC(=O)C(CCO)(c2ccccc2)C(=O)N1
inactive: [1] -21.6% | [2] -13% | [3] -4.4% | [4] -6.25% | [5] -11.7% | [6] -4.15%

CN(C)C(=S)Oc1cc(Cl)c(S(=O)(=O)F)cc1Cl
active: [1] 99.5% | [2] 98.8% | [3] 99.2% | [4] 95.8% | [5] 99.2% | [6] 99%

CCCC[C@H]1C(=O)O[C@H](C)[C@H](NC(=O)c2cccc(NC=O)c2O)C(=O)O[C@@H](C)[C@@H]1OC(=O)CC(C)C
inactive: [1] 18.4% | [2] 12.5% | [3] 30.9% | [4] 16.4% | [5] 13.6% | [6] 44.2%

COc1ccc(NC(=O)COc2cccc(Cl)c2)cc1S(=O)(=O)F
inactive: [1] 3.95% | [2] 32.1% | [3] 14.4% | [4] -2.65% | [5] 30.1% | [6] 1.15%

COc1cc2c(cc1OC)C(c1ccc(O)c(O)c1)CNC2 (configuration not stated)
inactive: [1] -27.8% | [2] -7.9% | [3] -31.1% | [4] -10.1% | [5] -21.1% | [6] -5.3%

CN(C)CCN1C(=O)CN=C(c2ccccc2Cl)c2cc(Cl)ccc21
inactive: [1] 15.8% | [2] 12.2% | [3] 27% | [4] 2.75% | [5] 0.2% | [6] 27.6%

CCCCC1(CCO)C(=O)NC(=O)NC1=O
inactive: [1] -12.1% | [2] -2.65% | [3] -5.7% | [4] -19.1% | [5] 28.4% | [6] -20.6%

CCC[CH2][Sn]([CH2]CCC)([CH2]CCC)[CH2]CCNCCCN(C)C
active: [1] 99.3% | [2] 99.7% | [3] 99.5% | [4] 99% | [5] 98.8% | [6] 99.2%

COc1ccc2c(c1)C13CCCCC1C(C2)[N+](C)([O-])CC3 (configuration not stated)
inactive: [1] -6.8% | [2] -19.1% | [3] 6.35% | [4] -38.1% | [5] -10.9% | [6] 4.95%

COc1nc(N2CCNCC2)nc2c1CCCC2
inactive: [1] 4.85% | [2] -10.7% | [3] -21.1% | [4] 17.8% | [5] -0.75% | [6] -0.45%

Cc1ccc2[nH]cc(CCN)c2c1
inactive: [1] -5.9% | [2] -53.1% | [3] -5.4% | [4] 21.8% | [5] -19.8% | [6] -27.5%

N#CC(C#N)=Cc1ccccc1C(=O)O
inactive: [1] 14.9% | [2] 11.3% | [3] -12.3% | [4] 14.7% | [5] 7.15% | [6] -4.1%

CN(C)c1cccc(NC2=NCCO2)c1
inactive: [1] -21.3% | [2] -24.5% | [3] -27.7% | [4] 7.35% | [5] -20.4% | [6] -14.6%

CC(Cc1ccc(Cl)cc1Cl)NO (configuration not stated)
inactive: [1] 15.7% | [2] -12.2% | [3] -15.9% | [4] -25.6% | [5] -43.2% | [6] -2.15%

CCCC[S][Hg][I]
active: [1] 92.5% | [2] 98.7% | [3] 97.9% | [5] 99.1% | [6] 98.8%
inactive: [4] 38.9%

O=C1N=NC(Cl)c2ccccc21 (configuration not stated)
inactive: [1] -20.6% | [2] -13.5% | [3] -19.1% | [4] 2.65% | [5] -17.9% | [6] -10.8%

CC(=O)Cc1ccc(C)cc1
inactive: [1] -40.4% | [2] -41.8% | [3] -29.5% | [4] 7.3% | [5] -44.5% | [6] -20.3%

c1ccc(NNc2ccccc2)cc1
inactive: [1] 8.5% | [2] 1.7% | [3] 0.95% | [4] -14.1% | [5] -6.15% | [6] -5.65%

CC(=O)Nc1cc([As]=O)ccc1O (configuration not stated)
inactive: [1] 29.2% | [2] 25.2% | [3] 31.8% | [4] 10.6% | [5] 50.8% | [6] 32.6%

N#Cc1ccc(Cc2ccccn2)cc1Cl
inactive: [1] -1.55% | [2] -1.55% | [3] -8.9% | [4] 2.1% | [5] -18.9% | [6] 4.25%

CC[As](=O)(O)CCCc1ccccc1
inactive: [1] 5.55% | [2] 32.9% | [3] 14.9% | [4] 3.1% | [5] -0.15% | [6] -2.05%

Cc1cc(NC(=O)CCc2ccc(N)cc2)ccc1S(=O)(=O)F
active: [1] 89.5% | [2] 94.9% | [3] 96.5% | [4] 81.8% | [5] 95% | [6] 95.2%

O=C(CN1C(=O)c2ccccc2C1=O)OCCNCCCl
active: [1] 98.2% | [2] 96.5% | [3] 98.1% | [4] 95.9% | [5] 97.4% | [6] 98.5%

CCCCn1c(C)c(C(=O)OCC)c2cc(OCc3ccc(C(=O)Nn4c(C)ccc4C)cc3)c(Br)cc21
inactive: [1] 7.1% | [2] -30.7% | [3] -15.5% | [4] -18.6% | [5] -27.4% | [6] -20.1%

Cc1ccc(N)cc1
inactive: [1] 2.1% | [2] -2.55% | [3] -7.2% | [4] -1.1% | [5] 9.4% | [6] 1.3%

CC(=O)CP(=O)(O)O
inactive: [1] 23.3% | [2] -11.6% | [3] -0.15% | [4] -55.9% | [5] 10.1% | [6] -6.35%

CCOc1ccc2ccccc2c1OP(=O)(OCC)OCC
inactive: [1] 23.9% | [2] 22% | [3] 38.9% | [4] 29.6% | [5] 40.4% | [6] 25.6%

[Cu+2].[NH-]c1ccccc1C(=O)O.[NH-]c1ccccc1C(=O)O
inactive: [1] -34.8% | [2] -21.8% | [3] -13.9% | [4] -87.7% | [5] -27.1% | [6] -52.4%

CC1CN1C1=C(Br)C(=O)C(N2CC2C)=C(Br)C1=O (configuration not stated)
active: [1] 73.7% | [3] 84% | [6] 79.8%
inactive: [2] 23.1% | [4] -3.05% | [5] 62%

N#CC(C#N)=Cc1ccccc1[N+](=O)[O-]
inactive: [1] 41.9% | [2] 17.2% | [3] 8.3% | [4] 25.6% | [5] 39.8% | [6] 29.7%

O=c1oc2ccccc2c(O)c1C(c1ccc2c(c1)OCO2)c1c(O)c2ccccc2oc1=O
inactive: [1] -5.8% | [2] -4.75% | [3] 34.7% | [4] 7% | [5] 3.65% | [6] 28.4%

O=C([O-])C(=O)[O-].[Co+3].[NH2-].[NH2-].[NH2-].[NH2-].[O-][Cl+3]([O-])([O-])O
inactive: [1] 18.5% | [2] 21.9% | [3] 13.2% | [4] 15.7% | [5] 18.1% | [6] 36.8%

C/C(CCl)=N\NC1=NC2(CCCCC2)P(=O)(NNc2ncccn2)S1 (configuration not stated)
inactive: [1] 3.7% | [2] 12% | [3] 19.9% | [4] -0.5% | [5] 6.3% | [6] 15.2%

Nc1ccc(Oc2ccc(N)cc2)cc1
inactive: [1] 3.1% | [2] 10% | [3] 14.6% | [4] 11.7% | [5] 12.4% | [6] 26.1%

CCCC[S][Sn]([CH2]CCC)([CH2]CCC)[S]CCCC
active: [1] 95.8% | [2] 92.3% | [3] 94.7% | [4] 89.2% | [5] 93.2% | [6] 95.5%

COc1ccc(C(=O)O[C@H]2CC[C@@]3(C)[C@@H]4CC[C@H]5[C@]6(O)C[C@H](O)[C@@]7(O)[C@@H](CN8C[C@@H](C)CC[C@H]8[C@@]7(C)O)[C@]6(O)C[C@@]53OC24O)cc1OC
inactive: [1] -16.7% | [2] -32% | [3] -28.9% | [4] 6.4% | [5] -28.8% | [6] -5.15%
